The campaign covered roughly 400,000 compounds. About 2,100 (0.53%) were called active. Roughly 14% stayed inconclusive and do not appear here. How the calls were made is not given here. What follows is part of a selection rich in actives, with near analogues and random picks from the rest.
What follows are molecules tested against Ataxin-2 (Homo sapiens) (UniProt Q99700) (assay: qHTS for Inhibitors of ATXN expression.).
Sequence of Ataxin-2 (Homo sapiens) (Q99700 whole entry): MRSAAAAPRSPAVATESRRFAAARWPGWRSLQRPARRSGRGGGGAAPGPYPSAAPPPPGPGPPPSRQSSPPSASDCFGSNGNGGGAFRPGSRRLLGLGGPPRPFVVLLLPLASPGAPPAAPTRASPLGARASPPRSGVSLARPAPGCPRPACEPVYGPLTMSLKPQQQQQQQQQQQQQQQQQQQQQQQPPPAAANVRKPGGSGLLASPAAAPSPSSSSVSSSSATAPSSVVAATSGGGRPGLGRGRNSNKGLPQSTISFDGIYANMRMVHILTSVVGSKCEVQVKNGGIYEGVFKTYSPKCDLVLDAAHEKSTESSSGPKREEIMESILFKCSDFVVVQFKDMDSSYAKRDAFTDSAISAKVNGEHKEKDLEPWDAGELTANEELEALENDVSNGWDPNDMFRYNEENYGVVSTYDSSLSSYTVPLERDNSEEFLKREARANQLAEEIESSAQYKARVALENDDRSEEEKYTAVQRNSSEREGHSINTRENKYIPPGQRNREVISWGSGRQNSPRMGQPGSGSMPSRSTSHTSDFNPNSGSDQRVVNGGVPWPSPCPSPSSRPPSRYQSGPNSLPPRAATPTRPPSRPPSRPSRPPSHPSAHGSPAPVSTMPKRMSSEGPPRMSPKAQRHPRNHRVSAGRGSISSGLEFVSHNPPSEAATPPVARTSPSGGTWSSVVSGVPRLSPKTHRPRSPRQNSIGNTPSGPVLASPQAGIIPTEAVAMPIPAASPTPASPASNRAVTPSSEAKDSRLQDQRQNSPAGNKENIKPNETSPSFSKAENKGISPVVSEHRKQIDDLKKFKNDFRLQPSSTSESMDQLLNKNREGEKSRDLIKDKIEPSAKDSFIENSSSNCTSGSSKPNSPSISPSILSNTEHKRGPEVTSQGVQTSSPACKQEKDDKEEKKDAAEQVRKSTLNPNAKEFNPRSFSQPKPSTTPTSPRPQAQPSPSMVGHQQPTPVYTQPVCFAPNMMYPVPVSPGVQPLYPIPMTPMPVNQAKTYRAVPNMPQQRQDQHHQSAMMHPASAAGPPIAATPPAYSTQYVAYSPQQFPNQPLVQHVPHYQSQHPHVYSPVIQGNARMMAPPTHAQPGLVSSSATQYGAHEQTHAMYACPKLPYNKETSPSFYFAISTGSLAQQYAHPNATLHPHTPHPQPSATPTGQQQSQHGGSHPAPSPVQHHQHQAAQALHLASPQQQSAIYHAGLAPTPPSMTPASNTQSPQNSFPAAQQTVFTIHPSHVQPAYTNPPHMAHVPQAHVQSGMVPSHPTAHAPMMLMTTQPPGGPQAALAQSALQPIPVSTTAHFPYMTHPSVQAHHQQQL
Format: functional
With NNC(=O)c1oc2ccccc2c1-n1cccc1 the Potency was “inactive”.
Cc1cccc(Cn2c(CN3CCC(C(=O)NCc4cccnc4)CC3)cc3ccccc32)c1 was tested, and the Potency was 22.4 µM (active).
With C/C(=N\c1ccc(C)cc1C)c1sc2ccccc2c1O the Potency was “inactive”.
COCCNc1c2c(c(C#N)c3nc4ccccc4n13)CCCC2 was tested, and the Potency was “inactive”.
In the case of Cc1ccnc2nc(C(=O)Nc3nnc(-c4ccccc4)o3)nn12, the Potency is reported as “inactive”.
In the case of COC(=O)c1c(NC(=O)c2ccc(S(=O)(=O)N3CC(C)OC(C)C3)cc2)sc2c1CCN(C)C2 (stereo not drawn), the Potency is reported as “inactive”.
With COC(=O)Cc1c(C)c2cc3c(c(C)c2oc1=O)OCN(CCc1ccc(F)cc1)C3 the Potency was “inactive”.
In the case of C[C@H](c1ccccc1)N1C[C@@H](COCc2ccccc2)Oc2cc(N3CC[C@H](N(C)C)C3)ccc2S1(=O)=O, the Potency is reported as 39.8 µM (active).
For O=C(O)c1ccc(C=C(c2nc3ccccc3s2)c2nc3ccccc3s2)cc1, the Potency was “inactive”.
With Cc1cn(-c2cc(C(=O)Nc3ccc(C)c(NC(=O)C(=O)c4c[nH]c5ccccc45)c3)cc(C(F)(F)F)c2)cn1 the Potency was 20 µM (active).
With CC(C)c1ccc2nc3sc(C(=O)N4CCc5ccccc5C4)c(N)c3cc2c1 the Potency was “inactive”.
N=c1c(C(=O)NCCc2ccccc2)cc2c(=O)n3ccccc3nc2n1CC1CCCO1 (stereo not drawn) was tested, and the Potency was “inactive”.
CCN(CC)S(=O)(=O)c1ccc(N2CCCC2)c(NS(=O)(=O)c2cccs2)c1 was tested, and the Potency was “inactive”.
With CC(=O)n1cc(N(C(=O)CCl)c2ccccc2)c2ccccc21 the Potency was 22.4 µM (active).
For O=C(CCN1CCOCC1)N/N=C/c1cc(Br)cc(Br)c1O, the Potency was “inactive”.
With COc1cc(-c2cnc3c(NC(C)=O)cc(-c4ccc(N5CCN(C)CC5)cc4)cn23)cc(OC)c1OC the Potency was 39.8 µM (active).
With COC(=O)c1c(C)oc2ccc(N(C(=O)Oc3ccccc3)S(=O)(=O)c3ccc(Cl)c([N+](=O)[O-])c3)cc12 the Potency was 35.5 µM (active).
In the case of CCCCCCN1C[C@H](n2cc(C3CC3)nn2)[C@@H](O)C[C@@H]1c1ccc(C)cc1, the Potency is reported as 35.5 µM (active).
In the case of C[C@@H]1CN([C@@H](C)CO)S(=O)(=O)c2ccc(C#Cc3cccc(F)c3)cc2O[C@H]1CN(C)S(=O)(=O)c1cn(C)cn1, the Potency is reported as 39.8 µM (active).
With O=C(NCCN1CCOCC1)c1cc2c(=O)n3ccccc3nc2n1Cc1ccccc1 the Potency was “inactive”.
O=C(Cc1cc(=O)oc2cc(O)ccc12)NC(Cc1ccc(Cl)cc1)C(=O)O (stereo not drawn) was tested, and the Potency was “inactive”.
For CCOc1ccc(-c2csc(/C(C#N)=C\c3ccc(O)c([N+](=O)[O-])c3)n2)cc1, the Potency was 8.91 µM (active).
COc1ccc(OCC(=O)Nc2nccs2)cc1 was tested, and the Potency was “inactive”.
For CSc1ccc(CN(C)CC(=O)Nc2ccc(C)cc2Br)cc1, the Potency was “inactive”.
For NC(=S)c1cc2cc(Cl)ccc2oc1=O, the Potency was “inactive”.
OC[C@@H]1[C@@H](c2ccccc2)C(c2cccc(Cl)c2)=NN1c1ccccc1 was tested, and the Potency was “inactive”.
For CCCc1ccc(C2C3=C(CC(C)(C)CC3=O)N=C3C2=C(O)c2ccccc23)cc1 (stereo not drawn), the Potency was 20 µM (active).
In the case of Nc1c(Cl)cc(-c2nc3cc(C(=O)NCCO)ccc3c(O)c2O)cc1Cl, the Potency is reported as “inactive”.
In the case of O=C(OCC1CCNCC1)c1ccc(F)cc1, the Potency is reported as “inactive”.
O=[N+]([O-])c1ccccc1Oc1ncccc1[N+](=O)[O-] was tested, and the Potency was 8.91 µM (active).
For O=C(c1ccccc1)c1ccccc1N1C(=O)C=CC1=O, the Potency was 23.8 µM (active).
With O=C(NCCc1ccccc1)C(=O)NCC1OCCN1S(=O)(=O)c1ccc(Br)cc1 (stereo not drawn) the Potency was “inactive”.
With O=C1OCCN1C(=O)[C@H]1[C@H](c2ccc(F)cc2)C(c2cccc(Cl)c2)=NN1c1ccccc1 the Potency was “inactive”.
For Cc1nnc2ccc(-c3ccc(NC(=O)c4ccco4)cc3)nn12, the Potency was “inactive”.
In the case of O=C(NC1CCCC1)c1[nH]nc2ccccc12, the Potency is reported as “inactive”.
With O=C(Nc1ccc2nc3n(c(=O)c2c1)CCCCC3)c1cc([N+](=O)[O-])ccc1F the Potency was 39.8 µM (active).
With COC(=O)c1ccccc1-c1c2ccc(=N)cc-2oc2cc(N)ccc12 the Potency was “inactive”.
In the case of CCOC(=O)C1C(C(=O)NN)C1C(=O)Nc1ccccc1 (stereo not drawn), the Potency is reported as “inactive”.
For CCCS(=O)(=O)c1nnnn1-c1cccc(OC)c1, the Potency was 35.5 µM (active).
In the case of Cc1nn(Cc2ccccc2)c(Cl)c1/C=N/NC(=O)c1cccnc1, the Potency is reported as “inactive”.
For CNC(=O)/C(C#N)=C/c1c(N2CCN(c3ccc(OC)cc3)CC2)nc2c(C)cccn2c1=O, the Potency was “inactive”.
For N#C/C(=C/c1cccn1-c1cccc(C(=O)O)c1)c1ccc(F)cc1, the Potency was “inactive”.
In the case of CCC(C(=O)NCc1cccc(C)c1)n1nc(C)c2c(C)n(-c3ccccc3)nc2c1=O (stereo not drawn), the Potency is reported as “inactive”.
CCOc1ccc(CNc2nc3ccccc3n2C)cc1 was tested, and the Potency was “inactive”.
CCCn1c(=O)n(CC(=O)NCC2CCCO2)c(=O)c2c3c(sc21)COC(C)(C)C3 (stereo not drawn) was tested, and the Potency was “inactive”.
CCOC(=O)C1=NOC2(C1)C(=O)Nc1ccc(OC(F)(F)F)cc12 (stereo not drawn) was tested, and the Potency was 39.8 µM (active).
In the case of O=c1cc(CN2CCN(Cc3ccccc3)CC2)c2ccc(O)c(O)c2o1, the Potency is reported as “inactive”.
Cc1ccc(C(=O)COC(=O)c2cccc(NC(=O)c3ccc(Cl)cc3Cl)c2)cc1 was tested, and the Potency was 35.5 µM (active).
With CCOC(=O)c1sc2nc(C3CC3)cc(-c3ccc(F)cc3)c2c1N the Potency was “inactive”.
In the case of Clc1ccc(/C=C/c2ncc3ccccn23)cc1, the Potency is reported as “inactive”.
For CCOC(=O)c1sc(-c2ccc(Cl)cc2)nc1O, the Potency was “inactive”.
Brc1ccccc1OCCCN1CCCC1 was tested, and the Potency was “inactive”.
For CC(=O)Nc1sc(C)c(C)c1C(=O)OCC(=O)NCc1ccc(Cl)cc1, the Potency was “inactive”.
CCOc1cccc2sc(NN)nc12 was tested, and the Potency was “inactive”.
COc1cc(N=Nc2cccc(S(N)(=O)=O)c2)c2ccccc2c1N was tested, and the Potency was 35.5 µM (active).
With Cn1c(-c2c(N)n(CCCc3ccccc3)c3nc4ccccc4nc23)nc2ccccc21 the Potency was “inactive”.
For O=c1c2cc(F)ccc2sn1-c1ccc(F)cc1, the Potency was 35.5 µM (active).
In the case of COc1ccccc1-c1nnc(-c2ccc(C)cc2)o1, the Potency is reported as “inactive”.
